This is one part of a sample in which hits are shown more often than they occur.
nsP2pro primary: blocks chikungunya virus nsP2 protease peptide cleavage; FRET peptide cleavage, nsP2pro, fluorescence 1 h; hit rate 1.1% among 31,000; Potency, µM (highest dose often 24.9 µM), without a hit: at the highest dose activity change, negative = inhibition, actives largely listed as inhibitors; note: nearly all actives have a fitted effect of over 60% in size
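Enzyme 150 nM, substrate 2.5 uM (both final); Tris-HCl 10 mM pH 8.0 + 0.01% Tween 20; cpd up to 25 uM, 7 pts; 15 min preinc., 1 h RT; fluorescence ex 525/em 598.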
nsP2 cell sec: cell-based CHIKV nsP2 protease inhibition, secondary. shares compounds with nsP2pro primary. cell-based CHIKV nsP2 protease reporter assay. Potency, µM (titrated, usually from 51.1 µM), inactives show at the highest dose activity change, negative = inhibition, usual class: inhibitors. hit rate 10% among 450. AID 1964100; note: nearly all actives have a fitted effect of over 70% in size
NSP2 full ctr: inhibits full-length CHIKV NSP2 enzyme. Full-length CHIKV NSP2 protease enzymatic counterscreen. Potency, µM (titrated, usually from 50.7 µM), without a hit: at the highest dose activity change, negative = inhibition, usual class: inhibitors. shares compounds with nsP2pro primary. hit rate 39% among 410; note: nearly all actives have a fitted effect of over 65% in size
Furin counterscr: human furin inhibition, counterscreen for nsP2pro inhibitors; hit rate 6% among 410; shares compounds with nsP2pro primary; Recombinant human furin enzymatic counterscreen, fluorogenic substrate; AID 1964102; Potency, µM (series often up to 50.6 µM), inactives show at the highest dose activity change, negative = inhibition, actives largely listed as inhibitors
nsP2 NS23 pep: selectivity test for CHIKV nsP2 protease inhibitors: endogenous NS2/3 peptide; AID 1964103; Purified CHIKV nsP2 protease, endogenous NS2/3 peptide cleavage; hit rate 34% among 410; shares compounds with nsP2pro primary; Potency, µM (series often up to 51 µM), for inactives: at the highest dose activity change, negative = inhibition, actives largely listed as inhibitors; note: nearly all actives have a fitted effect of over 55% in size
Papain counter: papain protease inhibition, counterscreen for nsP2pro inhibitors. purified papain protease activity, enzymatic inhibition. hit rate 5% among 410. AID 1964104. shares compounds with nsP2pro primary. Potency, µM (top dose mostly 51 µM), for the others: at the top dose activity change, negative = inhibition, actives largely listed as inhibitors
nsP2pro conf qHTS: confirmation of CHIKV nsP2 protease inhibitors. shares compounds with nsP2pro primary. CHIKV nsP2 protease enzymatic activity, qHTS. Potency, µM (series often up to 25.5 µM), inactives show top-dose activity change, negative = inhibition, most hits filed as inhibitors. hit rate 43% among 410. AID 1964105; note: nearly all actives have a fitted effect of over 75% in size
HCV NS3 4A cs: inhibits HCV NS3/4A protease in an nsP2pro selectivity counterscreen | shares compounds with nsP2pro primary | HCV NS3/4A protease biochemical counterscreen | Potency, µM (top dose mostly 50.9 µM), actives largely listed as inhibitors | hit rate 20% among 410 | AID 1964106; note: nearly all actives have a fitted effect of over 55% in size
Numbers without * were called inactive; i = inactive; ? = inconclusive; ! = a repeat was not active; [ ] = dose if it differs, or a comment. Calls come from the whole dose curve. % is set by controls: 0 for no effect and ±100 for the full control effect; potency is the fitted concentration of half-maximal effect.

SMILES	nsP2pro primary	others
C=C1C(=O)O[C@@H]2C3=C(C)CCC[C@]3(C)CC[C@@]12O	3.13µM*	nsP2 cell sec=?;NSP2 full ctr=?;Furin counterscr=-3.2%;nsP2 NS23 pep=18.3µM*;Papain counter=-9.7%;nsP2pro conf qHTS=?;HCV NS3 4A cs=i
c1ccc2cc(-c3noc([C@@H]4Cc5nc[nH]c5CN4CC4CCCCC4)n3)ccc2c1	i
COc1ccc(C2(N(C)C(=O)c3ccc(NC(=O)c4ccco4)cc3)CCOCC2)cc1	13.6%
Cn1c(Cn2ccnc2)nnc1C1CCCN(CCOCc2ccccc2)C1 (centres undefined)	i
CC(=O)OC1CC(O)C(C)(C)C2CC(OC(C)=O)C3(C)C(CCC4(C)C(c5ccoc5)C(=O)C5OC543)C12C (centres undefined)	-27.0%[10 µM]
N#Cc1ccc(-c2ccc(CNc3ccc(N4CCN5CCCCC5C4)cc3)o2)cc1 (centres undefined)	-21.3%
Cc1nc(CN2Cc3nc(OCc4ccc(F)cc4)ccc3OCC2=O)cs1	-2.6%[39.2 µM]
CC(C)Nc1cccnc1N1CCN(C(=O)c2cc3cc(NS(C)(=O)=O)ccc3[nH]2)CC1	1.76µM*!	nsP2 cell sec=-1.2%;NSP2 full ctr=?;Furin counterscr=-6.5%;nsP2 NS23 pep=?;Papain counter=-1.5%;nsP2pro conf qHTS=?;HCV NS3 4A cs=i
Cn1cc(CN2C[C@H](C(=O)Nc3ccn(C)n3)C[C@@H]2c2cccc(C(F)(F)F)c2)cn1	i
OCCCNc1cc(-c2ccnc(Nc3cccc(Cl)c3)n2)ccn1	57.4%
O=C(O)c1ccc(-c2ccc3ncnc(N4CCOCC4)c3c2)o1	-0.5%
Cc1ccc(Nc2ccnc(N3CCC(C(=O)NCc4ccc(F)cc4)CC3)n2)cc1	-4.2%
O=C(Nc1ccccc1)c1cnc(N2CCCCC2)c2ccccc12	13.5%
CCNC(=O)c1ccc(-c2ccc3ncnc(NCCc4cnc[nH]4)c3c2)o1	-14.1%
COc1ccc(CNC(=O)c2cc3cc4cc(OC)ccc4nc3o2)cc1	-22.4%
O=C(Nc1ccc(N2CCOCC2)c(C(=O)O)c1)c1ccc(Br)cc1	3.55µM*	nsP2 cell sec=10.9%;NSP2 full ctr=2.91µM*;Furin counterscr=?;nsP2 NS23 pep=6.51µM*;Papain counter=3.1%;nsP2pro conf qHTS=5.65µM*;HCV NS3 4A cs=1.63µM*
C=C1C(=O)O[C@@H]2[C@H]3C(=C)[C@@H](O)C[C@H]3C(=C)C[C@@H](O)[C@@H]12	34.7%
O=C1C2CC=CCC2C(=O)N1SC(Cl)(Cl)Cl (centres undefined)	1.76µM*	nsP2 cell sec=?;NSP2 full ctr=2.91µM*;Furin counterscr=-3.2%;nsP2 NS23 pep=5.8µM*;Papain counter=-5.2%;nsP2pro conf qHTS=0.895µM*;HCV NS3 4A cs=?
N[C@@]1(C(=O)O)CC[C@H]2[C@H](C(=O)O)[C@H]21	9.2%
CC(C)(C)C(=O)Nc1nc2c(s1)C[C@@H]1[C@](C)(CO)[C@H](O)CC[C@@]1(C)[C@@H]2CC(=O)NC1CC1	-9.5%
C=C1C(=O)O[C@@H]2[C@H]3O[C@]3(C)CC/C=C(\C)CC[C@@H]12	-4.8%
Cn1cc(-c2ccc3ncc(Cc4ccc5ncccc5c4)n3n2)cn1	60.4%
CN(C)CCCO[C@@H]1[C@H]2OC(C)(C)O[C@H]2O[C@@H]1C(O)CO (some centres undefined)	0.4%
O=C(N[C@@H]1CC[C@@H](c2cccc(F)c2F)CN(CC(F)(F)F)C1=O)N1CCC(n2c(=O)[nH]c3ncccc32)CC1	-1.1%
C=C1C[C@]23C[C@H]1CC[C@H]2[C@@]1(C)CCC[C@@]2(C)C(=O)O[C@@H]([C@@H]3O)[C@@H]12	-13.5%
SMILES	nsP2pro primary	others
CCN1CCN(c2ccc(Nc3ccc(-c4ccc(C(N)=O)cc4)n4ncnc34)cc2)CC1	102.4%
CC1(C)CC[C@]2(C(=O)O[C@@H]3O[C@H](CO[C@@H]4O[C@H](CO)[C@@H](O)[C@H](O)[C@H]4O)[C@@H](O)[C@H](O[C@@H]4O[C@H](CO)[C@@H](O)[C@H](O)[C@H]4O)[C@H]3O)[C@H](O)C[C@]3(C)C(=CCC4[C@@]5(C)CC[C@H](O[C@@H]6OC[C@@H](O)[C@H](O)[C@H]6O)[C@@](C)(C(=O)O)C5CC[C@]43C)[C@@H]2C1 (some centres undefined)	32.3%[5.1 µM]
COc1ccc(-n2ncc3c2CCCC3NC(=O)c2ccc3ncccc3c2)cc1 (centres undefined)	?	nsP2 cell sec=20.6µM*;NSP2 full ctr=?;Furin counterscr=-3.7%;nsP2 NS23 pep=-13.7%;Papain counter=-9.1%;nsP2pro conf qHTS=6.1%;HCV NS3 4A cs=?
O=C(Cc1ccccc1)Nc1sc2c(c1C(=O)Nc1ccccc1)CCCCC2	-28.0%
CCc1ccc(NC(=O)CSc2nnc(-c3cc4occc4n3C)n2-c2ccccc2C)cc1	-16.7%
Cc1ccc2nc(-c3ccc(C)o3)c(Nc3ccc4c(c3)OCO4)n2c1	15.8%
Oc1c(C(c2cccc(Br)c2)N2CCCC2)sc2nc(-c3ccco3)nn12 (centres undefined)	-19.4%
Cc1c(F)cc(C(=O)NC2CC2)cc1-c1ccc(C(=O)NCC(C)(C)C)cn1	-9.6%
CCC1CN2CCc3cc(OC)c(OC)cc3C2CC1CC1=NCCc2cc(O)c(OC)cc21 (centres undefined)	-15.5%[10 µM]
CN(C)CC(=O)N1CCC[C@@H](n2nc(-c3ccc(Oc4ccccc4)cc3)c3c(N)ncnc32)C1	130.9%
COc1ccc(C2=NOC3(CCN([S+](=O)([O-])c4cccc(C(F)(F)F)c4)C3)C2)cc1 (centres undefined)	1.2%
COC(=O)C1=C(C)NC(C)=C(C(=O)O[C@@H]2CCCN(Cc3ccccc3)C2)[C@@H]1c1cccc([N+](=O)[O-])c1	18.2%
O=c1c2cc(-c3cccs3)nn2ccn1CC(O)c1cccc(Cl)c1 (centres undefined)	i
Cc1ccsc1CN(C)c1ncnc2ccc(-c3ccoc3)cc12	-22.1%
Cc1ccc(-c2nc3sc(CCNC(=O)c4ccc(Br)o4)c(C)n3n2)cc1	-0.3%
CC(=O)O[C@@H]1CC2C(C)(C)C(=O)C=C[C@]2(C)C2CC[C@]3(C)C(=CC(=O)O[C@H]3c3ccoc3)[C@@]21C (some centres undefined)	1.6%
C/C(=N\N=C(N)N)c1ccc(NC(=O)Nc2ccc(/C(C)=N/N=C(N)N)cc2)cc1	8.81µM*	nsP2 cell sec=5.8%;NSP2 full ctr=16.3µM*;Furin counterscr=16.3µM*;nsP2 NS23 pep=29.1µM*;Papain counter=?;nsP2pro conf qHTS=8.96µM*;HCV NS3 4A cs=18.3µM*

Screening data deposited in PubChem BioAssay by National Center for Advancing Translational Sciences (NCATS).
